In the supplement of paper PMC6555819:

Legend:
Test in all cases: PBM binding z-score (relative to random genomic background probes); higher = stronger binding; sequences stand for … in GC…GCGATTGACAGCGTAGAATGAAGG
[1] = system: FXR:RXRa (NR concentration 270 nM, RXRa partner concentration 90 nM)
Outline: (§1)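 Regression normalization was applied to scanned fluorescence from custom Agilent 4×180K protein-binding microarrays. Before scanning, arrays were incubated 1 h with ligand-free nuclear receptor dimers, and binding was detected with antibodies against each partner (one per run). Binding z-scores use the random background probes as reference.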

[2] = system: LXRa:RXRa (NR concentration 270 nM, RXRa partner concentration 90 nM)
Outline: as §1

[3] = system: LXRa homodimer (NR concentration 270 nM)
Outline: as §1

[4] = system: LXRb:RXRa (NR concentration 270 nM, RXRa partner concentration 90 nM)
Outline: as §1

[5] = system: LXRb homodimer (NR concentration 270 nM)
Outline: as §1

[6] = system: PPARa:RXRa (NR concentration 270 nM, RXRa partner concentration 90 nM)
Outline: as §1

[7] = system: PPARg:RXRa (NR concentration 180 nM, RXRa partner concentration 90 nM)
Outline: as §1

[8] = system: PPARg:RXRa 270nM:90nM, anti-RXR (NR concentration 270 nM, RXRa partner concentration 90 nM)
Outline: as §1

[9] = system: PPARg:RXRa 30nM:10nM, anti-RXR (NR concentration 30 nM, RXRa partner concentration 10 nM)
Outline: as §1

[10] = system: PPARg:RXRa 90nM:30nM, anti-RXR (NR concentration 90 nM, RXRa partner concentration 30 nM)
Outline: as §1

[11] = system: PPARg:RXRa DBDmut IVT, anti-RXR (DBD mutation: RXRa K156A/R161A, NR concentration 270 nM, RXRa partner concentration 90 nM)
Outline: as §1

[12] = system: PPARg:RXRa IVT, anti-PPARg (NR concentration 270 nM, RXRa partner concentration 90 nM)
Outline: as §1

[13] = system: PPARg DBDmut:RXRa IVT, anti-PPARg (DBD mutation: PPARg1 K132A/R137A, NR concentration 270 nM, RXRa partner concentration 90 nM)
Outline: as §1

[14] = system: PPARg DBDmut IVT, anti-PPARg (DBD mutation: PPARg1 K132A/R137A, NR concentration 270 nM)
Outline: as §1

[15] = system: PPARg homodimer (NR concentration 180 nM)
Outline: as §1

[16] = system: PXR:RXRa (NR concentration 270 nM, RXRa partner concentration 90 nM)
Outline: as §1

[17] = system: PXR homodimer (NR concentration 270 nM)
Outline: as §1

[18] = system: RARa:RXR (NR concentration 270 nM, RXRa partner concentration 90 nM)
Outline: as §1

[19] = system: RARa homodimer (NR concentration 270 nM)
Outline: as §1

[20] = system: RARb:RXRa (NR concentration 270 nM, RXRa partner concentration 90 nM)
Outline: as §1

| Sequence | PBM binding z-score [1] | PBM binding z-score [2] | PBM binding z-score [3] | PBM binding z-score [4] | PBM binding z-score [5] | PBM binding z-score [6] | PBM binding z-score [7] | PBM binding z-score [8] | PBM binding z-score [9] | PBM binding z-score [10] | PBM binding z-score [11] | PBM binding z-score [12] | PBM binding z-score [13] | PBM binding z-score [14] | PBM binding z-score [15] | PBM binding z-score [16] | PBM binding z-score [17] | PBM binding z-score [18] | PBM binding z-score [19] | PBM binding z-score [20] |
| --- | --- | --- | --- | --- | --- | --- | --- | --- | --- | --- | --- | --- | --- | --- | --- | --- | --- | --- | --- | --- |
| GGAATGAGGGCATTCGAGTTGATAGCATGGCGAT | 1.71 | 2.3 | -0.453 | 0.478 | -0.43 | 2.13 | 1.46 | 1.52 | 0.439 | 1.05 | 4.4 | 3.1 | 1.13 | -0.209 | 0.811 | 4.13 | 1.54 | 1.44 | -0.137 | 1.72 |
| AGAATGAGGTTAAGCTCAGGGAAACAGAATACAT | 2.88 | 1.94 | -0.491 | 1.79 | -0.626 | 3.77 | 2.4 | 2.58 | 0.895 | 1.48 | 3.66 | 2.98 | 0.873 | 0.751 | -0.0277 | 1.1 | 0.0253 | 2.17 | -0.438 | 2.06 |
| CCTACTGGGCCAAGAAAGGTCATTGATTCAGTGA | 3.31 | 4.19 | 4.12 | 3.8 | -0.225 | 4.33 | 2.63 | 3.17 | 0.919 | 2.35 | 3.49 | 3.92 | -0.232 | 0.143 | 2.98 | 5.1 | 1.18 | 5.31 | 1.75 | 3.89 |
| ATCTCTAGGTAACAAGTACAGTGAAAGAGAGGAC | 0.404 | 0.297 | 0.245 | -0.0374 | 0.894 | 0.308 | 1.33 | 1.36 | 0.696 | 1.02 | 2.78 | 2.91 | 1.63 | 0.83 | 0.76 | 0.221 | 0.657 | 0.485 | 1.28 | 0.624 |
| CCGACTGGGGCATAAGGTTGCCATAAGCCAGCCC | -0.333 | -0.188 | -0.75 | -0.498 | -1.17 | 0.636 | 0.999 | 1.81 | -0.189 | 1.12 | 2.51 | 2.07 | -0.622 | -1.53 | -0.22 | -0.532 | -0.499 | 0.0769 | -0.329 | 0.569 |
| CCTTACGCGTCACTGACAGGTTATAGCATTTGGA | 0.188 | 0.449 | 0.568 | 0.697 | 0.644 | 0.558 | 0.31 | 0.128 | 0.0399 | 0.241 | 0.598 | -0.176 | 0.212 | 0.276 | 0.943 | 0.459 | 0.407 | 0.676 | 1.36 | 0.243 |
| CCTCGGAGGACCGAAGGTCAGAGCTGTCCGCTTT | 0.789 | 1.42 | -0.056 | 0.863 | -1.03 | 1.61 | -0.382 | 1.16 | -0.716 | 0.325 | -0.463 | -0.175 | -1.41 | -1.98 | 0.693 | 1.16 | -0.615 | 1.55 | -0.211 | 2.2 |
| TGAATTAGGTTATAAGATCAGGGAACGTTGCAAA | 0.295 | 0.216 | -0.00025 | 0.474 | 0.221 | 1.97 | 2.18 | 3.06 | 1.96 | 2.45 | 5.05 | 4.53 | 1.08 | 1.15 | 1.14 | -0.000172 | 0.301 | -0.0809 | 1.34 | 0.576 |
| CGAACTTGGTCATCCAGGACAGTGAATACATTGA | 0.205 | -0.0973 | -0.0371 | -0.13 | -0.606 | 0.208 | 0.624 | -0.0338 | 0.133 | -0.228 | 1.09 | 1.08 | 0.648 | 0.367 | -0.34 | 0.166 | 0.269 | 0.326 | -0.093 | 1.23 |
| AATACAGGGTCACTAGGCCAGAGTAGGTACGAAT | 6.37 | 5.07 | 0.678 | 3.95 | 0.879 | 6.03 | 8.23 | 6.72 | 3.56 | 5.66 | 3.83 | 5.94 | 2.04 | 1.71 | 2.24 | 3.28 | 0.432 | 4.51 | 0.176 | 4.39 |
| TGTCAAAGTTCAAATGTAACGTAAGTATCCACAC | 7.51 | 6.72 | 5.84 | 4.79 | 3.48 | 5.53 | 8.25 | 7.12 | 5.15 | 6.93 | 0.32 | 4.15 | 1.72 | 2.11 | 2.82 | 5.13 | 4.03 | 3.93 | 2.08 | 5.02 |
| AGACCGAGGGCACGCTGAGTTGATAGCAGAGTAG | 0.748 | 0.67 | -0.437 | 0.0788 | -0.999 | 1.56 | 0.962 | 0.775 | -0.337 | 0.0427 | 1.14 | 1.33 | -0.432 | -1.3 | 0.2 | 1.52 | -0.245 | 0.998 | -0.487 | 2.61 |
| TCATATAGATAATACAGGTGAAAGTCGGCATCTA | 1.28 | 0.946 | 0.247 | 1.08 | 0.215 | 1.53 | 1.36 | 2.47 | 4.31 | 3.51 | 2.86 | 1.53 | 1.59 | 1.15 | 0.855 | 0.717 | 0.495 | 1.04 | 2.03 | 0.481 |
| TCTGCTAGGTCAGTTGGTCAGCTTACGAGCTGCC | 0.94 | 0.456 | -0.755 | 0.14 | 0.216 | 1.29 | 0.177 | 1.69 | 0.977 | 1.39 | 2.73 | 3.32 | 0.732 | -0.0451 | -0.25 | 0.13 | -0.847 | 0.661 | -0.758 | 3.36 |
